Experimental data reported in the supplement of paper PMC11732987, “Enantioselective OTUD7B fragment discovery through chemoproteomics screening and high-throughput optimisation” (Communications Chemistry, 2025).

Assays:
Test in all cases: log2 ratio of Biotin-Ahx-Ub-VS probe labelling (fragment/DMSO); higher = less target engagement (more negative = stronger competition), active = hit call of the paper (q ≤ 0.05, log2 ratio ≤ -1)
Details in all cases: compound concentration: 200 uM; treatment time: 3 h
[1] = biological target: USP34 (UniProt Q70CQ2)
Summary of the method: (§1)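 Triplicate samples of HEK293T lysate, 495 µg each, received fragment at 200 µM or vehicle for 3 h, followed by Biotin-Ahx-Ub-VS (0.5 µM final) for 1 h. After NeutrAvidin enrichment of labelled DUBs and LysC/trypsin digestion, peptides were run by diaPASEF LC-MS/MS. The values are average log2 fragment/vehicle ratios from global-median-normalised Spectronaut label-free quantities, tested by unpaired t-test on proteins having ≥2 unique peptides.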

[2] = biological target: T1, USP36 (UniProt Q9P275)
T1 sequence (whole entry): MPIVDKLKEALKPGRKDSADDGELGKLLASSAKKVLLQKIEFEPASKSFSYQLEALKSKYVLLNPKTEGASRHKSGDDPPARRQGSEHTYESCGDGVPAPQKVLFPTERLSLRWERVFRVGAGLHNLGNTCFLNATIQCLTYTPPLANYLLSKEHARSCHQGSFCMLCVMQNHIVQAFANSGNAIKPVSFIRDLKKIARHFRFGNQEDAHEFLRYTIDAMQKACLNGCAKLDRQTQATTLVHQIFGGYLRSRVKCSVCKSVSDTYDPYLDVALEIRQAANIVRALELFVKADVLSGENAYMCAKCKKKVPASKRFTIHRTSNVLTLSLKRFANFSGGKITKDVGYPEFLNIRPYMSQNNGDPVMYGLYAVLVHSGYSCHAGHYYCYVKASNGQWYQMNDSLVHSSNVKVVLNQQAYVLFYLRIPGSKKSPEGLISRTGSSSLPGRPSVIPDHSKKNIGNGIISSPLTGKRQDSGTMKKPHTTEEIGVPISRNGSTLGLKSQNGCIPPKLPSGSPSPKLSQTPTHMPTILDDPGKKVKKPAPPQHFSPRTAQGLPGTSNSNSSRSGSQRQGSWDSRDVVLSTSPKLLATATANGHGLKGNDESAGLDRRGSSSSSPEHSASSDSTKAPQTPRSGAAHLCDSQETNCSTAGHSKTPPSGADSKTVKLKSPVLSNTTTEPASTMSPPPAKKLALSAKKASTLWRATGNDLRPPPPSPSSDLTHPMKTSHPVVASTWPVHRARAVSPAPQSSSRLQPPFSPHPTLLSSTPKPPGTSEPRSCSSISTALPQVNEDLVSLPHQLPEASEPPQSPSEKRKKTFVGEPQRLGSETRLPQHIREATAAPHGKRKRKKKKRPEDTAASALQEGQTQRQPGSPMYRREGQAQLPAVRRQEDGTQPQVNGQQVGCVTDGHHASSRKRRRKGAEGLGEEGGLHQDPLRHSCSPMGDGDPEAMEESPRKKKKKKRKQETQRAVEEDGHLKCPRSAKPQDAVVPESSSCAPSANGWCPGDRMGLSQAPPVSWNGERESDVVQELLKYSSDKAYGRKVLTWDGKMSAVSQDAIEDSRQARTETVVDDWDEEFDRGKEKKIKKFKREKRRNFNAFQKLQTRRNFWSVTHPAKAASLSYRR
Summary of the method: as §1

[3] = biological target: T2, USP38 (UniProt Q8NB14)
T2 sequence (whole entry): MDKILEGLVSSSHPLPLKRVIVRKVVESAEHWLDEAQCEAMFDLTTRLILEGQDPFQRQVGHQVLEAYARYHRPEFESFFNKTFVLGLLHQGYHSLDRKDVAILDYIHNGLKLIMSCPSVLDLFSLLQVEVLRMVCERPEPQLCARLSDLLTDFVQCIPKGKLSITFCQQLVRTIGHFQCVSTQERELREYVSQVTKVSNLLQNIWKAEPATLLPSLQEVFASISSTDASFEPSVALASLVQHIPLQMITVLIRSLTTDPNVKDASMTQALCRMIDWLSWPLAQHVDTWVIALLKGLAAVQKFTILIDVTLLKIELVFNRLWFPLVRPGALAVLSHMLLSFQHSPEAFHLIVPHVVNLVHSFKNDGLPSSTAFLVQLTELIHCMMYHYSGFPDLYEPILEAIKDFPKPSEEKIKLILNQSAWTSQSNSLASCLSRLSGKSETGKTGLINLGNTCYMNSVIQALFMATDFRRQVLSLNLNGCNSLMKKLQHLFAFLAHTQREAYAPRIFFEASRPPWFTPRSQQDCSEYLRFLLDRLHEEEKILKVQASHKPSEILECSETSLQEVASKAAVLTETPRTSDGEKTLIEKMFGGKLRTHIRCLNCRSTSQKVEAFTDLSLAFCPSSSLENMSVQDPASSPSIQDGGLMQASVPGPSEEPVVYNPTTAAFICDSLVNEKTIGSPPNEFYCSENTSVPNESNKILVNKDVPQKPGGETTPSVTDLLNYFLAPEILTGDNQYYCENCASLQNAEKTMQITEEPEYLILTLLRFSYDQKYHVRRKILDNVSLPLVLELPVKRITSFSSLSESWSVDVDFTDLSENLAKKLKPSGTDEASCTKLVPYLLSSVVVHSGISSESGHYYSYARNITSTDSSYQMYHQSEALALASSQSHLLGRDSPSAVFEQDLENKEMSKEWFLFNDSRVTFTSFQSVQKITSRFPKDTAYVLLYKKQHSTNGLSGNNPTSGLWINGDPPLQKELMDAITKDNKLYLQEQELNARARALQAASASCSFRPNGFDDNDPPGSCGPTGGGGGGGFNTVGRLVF
Summary of the method: as §1

[4] = biological target: T3, USP39 (UniProt Q53GS9)
T3 sequence (whole entry): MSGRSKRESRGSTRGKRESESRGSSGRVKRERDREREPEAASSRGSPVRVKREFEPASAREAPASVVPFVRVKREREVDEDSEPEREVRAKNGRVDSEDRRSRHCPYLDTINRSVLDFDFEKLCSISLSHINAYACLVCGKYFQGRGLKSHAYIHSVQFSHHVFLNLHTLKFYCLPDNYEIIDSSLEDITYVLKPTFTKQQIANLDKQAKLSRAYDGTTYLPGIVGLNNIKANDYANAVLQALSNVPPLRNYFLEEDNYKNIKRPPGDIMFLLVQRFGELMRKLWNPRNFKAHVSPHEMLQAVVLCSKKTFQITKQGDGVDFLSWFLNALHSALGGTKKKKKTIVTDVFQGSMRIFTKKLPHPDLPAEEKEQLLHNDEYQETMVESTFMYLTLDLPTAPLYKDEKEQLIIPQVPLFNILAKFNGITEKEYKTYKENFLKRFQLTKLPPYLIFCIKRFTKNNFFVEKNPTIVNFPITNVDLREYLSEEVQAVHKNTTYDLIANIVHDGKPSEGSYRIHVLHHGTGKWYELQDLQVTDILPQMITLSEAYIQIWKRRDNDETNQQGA
Summary of the method: as §1

[5] = biological target: T4, USP4 (UniProt Q13107)
T4 sequence (whole entry): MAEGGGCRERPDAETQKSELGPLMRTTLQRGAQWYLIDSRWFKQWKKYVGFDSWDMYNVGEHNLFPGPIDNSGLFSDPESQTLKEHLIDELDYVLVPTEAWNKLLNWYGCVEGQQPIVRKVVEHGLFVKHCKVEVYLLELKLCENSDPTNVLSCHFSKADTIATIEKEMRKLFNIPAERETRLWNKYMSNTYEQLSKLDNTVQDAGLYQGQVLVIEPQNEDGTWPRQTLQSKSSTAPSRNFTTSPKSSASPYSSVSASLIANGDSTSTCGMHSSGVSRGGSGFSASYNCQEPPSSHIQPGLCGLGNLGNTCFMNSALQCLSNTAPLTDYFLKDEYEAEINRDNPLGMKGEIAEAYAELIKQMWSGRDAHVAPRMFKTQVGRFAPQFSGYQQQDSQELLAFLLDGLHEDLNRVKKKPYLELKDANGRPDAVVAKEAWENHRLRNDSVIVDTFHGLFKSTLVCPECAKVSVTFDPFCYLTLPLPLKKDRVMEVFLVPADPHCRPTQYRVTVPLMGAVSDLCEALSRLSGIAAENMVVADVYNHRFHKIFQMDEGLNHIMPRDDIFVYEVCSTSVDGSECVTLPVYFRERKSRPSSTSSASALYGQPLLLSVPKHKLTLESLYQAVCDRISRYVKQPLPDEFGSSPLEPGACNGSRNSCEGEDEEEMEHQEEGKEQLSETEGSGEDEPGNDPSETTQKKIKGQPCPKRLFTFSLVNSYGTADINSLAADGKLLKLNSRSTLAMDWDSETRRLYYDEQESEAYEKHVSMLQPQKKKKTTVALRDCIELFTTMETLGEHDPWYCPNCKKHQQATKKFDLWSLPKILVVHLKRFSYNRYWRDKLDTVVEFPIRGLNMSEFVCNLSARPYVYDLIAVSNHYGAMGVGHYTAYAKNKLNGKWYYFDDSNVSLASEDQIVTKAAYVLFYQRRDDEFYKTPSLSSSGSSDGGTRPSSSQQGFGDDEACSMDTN
Summary of the method: as §1

Measured: log2 ratio of Biotin-Ahx-Ub-VS probe labelling

Sequence of USP34 (Q70CQ2 whole entry, the tested form may be a part): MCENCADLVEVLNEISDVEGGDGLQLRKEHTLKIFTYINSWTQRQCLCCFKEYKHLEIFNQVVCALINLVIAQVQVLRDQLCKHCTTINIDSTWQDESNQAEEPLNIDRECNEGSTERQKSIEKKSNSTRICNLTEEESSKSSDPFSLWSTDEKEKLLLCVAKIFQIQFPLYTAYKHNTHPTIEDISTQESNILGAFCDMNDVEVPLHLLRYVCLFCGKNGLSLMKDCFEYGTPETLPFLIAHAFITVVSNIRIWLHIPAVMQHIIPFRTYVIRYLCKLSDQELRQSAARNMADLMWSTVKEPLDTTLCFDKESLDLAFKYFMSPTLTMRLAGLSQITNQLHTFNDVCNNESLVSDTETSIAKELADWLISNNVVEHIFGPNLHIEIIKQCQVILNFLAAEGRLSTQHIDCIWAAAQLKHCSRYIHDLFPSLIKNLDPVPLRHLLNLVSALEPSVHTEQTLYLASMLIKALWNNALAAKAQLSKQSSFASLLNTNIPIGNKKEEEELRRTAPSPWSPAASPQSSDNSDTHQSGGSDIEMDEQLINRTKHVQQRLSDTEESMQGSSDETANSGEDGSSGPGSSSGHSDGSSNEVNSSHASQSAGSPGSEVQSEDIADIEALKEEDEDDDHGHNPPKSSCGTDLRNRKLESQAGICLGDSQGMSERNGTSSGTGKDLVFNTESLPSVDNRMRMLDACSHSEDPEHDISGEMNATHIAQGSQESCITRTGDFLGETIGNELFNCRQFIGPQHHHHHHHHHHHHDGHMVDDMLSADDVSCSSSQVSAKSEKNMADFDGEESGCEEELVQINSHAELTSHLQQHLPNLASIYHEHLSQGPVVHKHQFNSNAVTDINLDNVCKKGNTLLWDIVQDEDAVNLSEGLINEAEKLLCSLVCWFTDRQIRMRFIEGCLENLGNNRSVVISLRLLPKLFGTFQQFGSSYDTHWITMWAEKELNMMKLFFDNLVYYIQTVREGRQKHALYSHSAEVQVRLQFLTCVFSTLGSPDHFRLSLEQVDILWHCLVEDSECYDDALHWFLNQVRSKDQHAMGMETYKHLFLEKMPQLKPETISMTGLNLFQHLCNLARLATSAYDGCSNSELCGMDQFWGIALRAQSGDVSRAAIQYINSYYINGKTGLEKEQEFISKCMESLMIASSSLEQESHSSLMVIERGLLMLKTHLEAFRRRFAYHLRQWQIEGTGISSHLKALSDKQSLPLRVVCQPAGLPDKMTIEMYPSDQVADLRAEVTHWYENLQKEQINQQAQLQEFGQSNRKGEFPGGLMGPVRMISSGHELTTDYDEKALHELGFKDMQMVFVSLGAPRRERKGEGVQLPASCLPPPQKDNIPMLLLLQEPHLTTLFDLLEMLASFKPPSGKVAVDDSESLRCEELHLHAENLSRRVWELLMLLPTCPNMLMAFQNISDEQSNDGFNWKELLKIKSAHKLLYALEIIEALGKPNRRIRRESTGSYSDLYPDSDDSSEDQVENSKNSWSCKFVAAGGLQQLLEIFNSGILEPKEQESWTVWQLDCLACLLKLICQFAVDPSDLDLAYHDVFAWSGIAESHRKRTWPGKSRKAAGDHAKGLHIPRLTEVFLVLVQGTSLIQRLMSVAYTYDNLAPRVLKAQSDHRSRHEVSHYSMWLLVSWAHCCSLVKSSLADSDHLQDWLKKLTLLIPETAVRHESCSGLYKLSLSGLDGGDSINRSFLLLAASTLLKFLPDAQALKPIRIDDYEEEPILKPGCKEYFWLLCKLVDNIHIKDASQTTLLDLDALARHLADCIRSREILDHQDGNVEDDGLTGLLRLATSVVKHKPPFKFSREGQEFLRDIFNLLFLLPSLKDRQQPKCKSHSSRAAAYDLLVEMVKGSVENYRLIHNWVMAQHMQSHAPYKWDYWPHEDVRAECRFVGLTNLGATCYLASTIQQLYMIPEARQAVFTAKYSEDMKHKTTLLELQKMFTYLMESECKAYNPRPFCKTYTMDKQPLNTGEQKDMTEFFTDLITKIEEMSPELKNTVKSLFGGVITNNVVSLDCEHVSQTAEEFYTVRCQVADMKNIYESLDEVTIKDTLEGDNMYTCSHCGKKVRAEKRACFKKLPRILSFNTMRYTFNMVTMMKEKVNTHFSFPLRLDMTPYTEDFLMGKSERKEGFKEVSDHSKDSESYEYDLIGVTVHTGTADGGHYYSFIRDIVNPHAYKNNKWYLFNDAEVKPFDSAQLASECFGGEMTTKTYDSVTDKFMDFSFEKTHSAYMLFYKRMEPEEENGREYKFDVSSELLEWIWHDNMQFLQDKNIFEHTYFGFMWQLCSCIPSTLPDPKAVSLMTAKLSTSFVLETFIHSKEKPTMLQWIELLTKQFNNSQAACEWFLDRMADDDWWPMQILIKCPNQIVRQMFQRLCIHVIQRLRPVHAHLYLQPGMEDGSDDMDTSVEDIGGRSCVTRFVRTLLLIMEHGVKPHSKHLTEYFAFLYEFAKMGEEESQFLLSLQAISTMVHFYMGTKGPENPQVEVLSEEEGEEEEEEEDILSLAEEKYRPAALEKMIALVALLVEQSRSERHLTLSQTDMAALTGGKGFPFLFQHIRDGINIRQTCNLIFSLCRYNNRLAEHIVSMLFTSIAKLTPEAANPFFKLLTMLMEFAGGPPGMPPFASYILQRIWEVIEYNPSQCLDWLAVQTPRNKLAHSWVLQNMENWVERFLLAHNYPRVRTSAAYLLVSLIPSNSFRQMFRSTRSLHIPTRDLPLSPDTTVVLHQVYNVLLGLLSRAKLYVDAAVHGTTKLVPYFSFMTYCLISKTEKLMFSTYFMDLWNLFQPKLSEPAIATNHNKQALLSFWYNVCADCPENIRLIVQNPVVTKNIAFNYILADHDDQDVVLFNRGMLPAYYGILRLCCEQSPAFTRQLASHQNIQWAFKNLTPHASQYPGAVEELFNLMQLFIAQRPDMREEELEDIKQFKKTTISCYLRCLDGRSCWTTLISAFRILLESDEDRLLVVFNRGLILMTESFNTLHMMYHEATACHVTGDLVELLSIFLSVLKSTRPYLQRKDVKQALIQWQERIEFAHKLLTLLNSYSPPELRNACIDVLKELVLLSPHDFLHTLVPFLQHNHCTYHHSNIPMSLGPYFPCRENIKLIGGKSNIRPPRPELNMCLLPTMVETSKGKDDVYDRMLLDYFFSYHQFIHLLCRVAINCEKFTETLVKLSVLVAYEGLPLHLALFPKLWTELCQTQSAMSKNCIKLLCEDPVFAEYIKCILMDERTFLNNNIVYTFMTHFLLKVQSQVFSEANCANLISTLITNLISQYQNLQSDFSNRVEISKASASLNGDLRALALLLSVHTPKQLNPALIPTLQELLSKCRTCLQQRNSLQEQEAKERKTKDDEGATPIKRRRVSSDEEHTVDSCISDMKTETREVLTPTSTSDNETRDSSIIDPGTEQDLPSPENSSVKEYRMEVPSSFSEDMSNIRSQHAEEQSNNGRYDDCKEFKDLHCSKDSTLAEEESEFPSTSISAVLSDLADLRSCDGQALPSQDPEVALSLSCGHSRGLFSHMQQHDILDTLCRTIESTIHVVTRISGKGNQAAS

O=C(CCl)NCCC1COCCO1 (stereo not given)
inactive: [1] -0.0886 | [2] -0.0548 | [3] -0.0125 | [4] 0.0236 | [5] -0.00705
